Measured values reported in PubChem BioAssay (NCI).
The panel holds about 79,000 compounds, 15% with a hit somewhere; the sample as a whole holds those more often. Cut-off read from the data, not from the text of the source: active = growth inhibition above about 70%; inactive = the rest.

What was measured:
[1] = NCI Yeast Anticancer Drug Screen. Data for the rad50 strain (AID 155);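 note: 0% = growth of vehicle-only cultures of the same strain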; conditions: S. cerevisiae rad50 strain growth inhibition; at 50.0 µM; active compounds read high
How it was run: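 A DNA repair-deficient yeast mutant serves as the test organism; compound-induced growth inhibition is calculated against vehicle-treated cells.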

[2] = NCI Yeast Anticancer Drug Screen. Data for the mec2-1 strain (AID 157); conditions: S. cerevisiae mec2-1 strain, at 50.0 µM, active compounds read high
How it was run: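 Test agents were screened against the mec2-1 yeast strain, with defined DNA repair or cell cycle alteration. Growth was scored as inhibition against vehicle-only controls.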

[3] = NCI Yeast Anticancer Drug Screen. Data for the sgs1 mgt1 strain (AID 161);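 note: 0% = growth of cultures given vehicle only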; conditions: S. cerevisiae sgs1 mgt1 strain, at 50.0 µM, active compounds read high
How it was run: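 Genetically altered yeast, compound exposure, growth inhibition relative to vehicle.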

[4] = NCI Yeast Anticancer Drug Screen. Data for the cln2 rad14 strain (AID 165);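 note: 0% = growth equal to vehicle treated cultures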; conditions: S. cerevisiae cln2 rad14 strain, at 50.0 µM, active compounds read high
How it was run: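 Growth of compound-exposed yeast (cln2 rad14 genotype) measured and expressed as inhibition relative to vehicle.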

[5] = NCI Yeast Anticancer Drug Screen. Data for the bub3 strain (AID 167); conditions: S. cerevisiae bub3 mutant strain, at 50.0 µM, active compounds read high
How it was run: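 Inhibition values come from growth of compound-treated mutant yeast normalised to vehicle-treated controls.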

[6] = NCI Yeast Anticancer Drug Screen. Data for the mlh1 rad18 strain (AID 175); conditions: S. cerevisiae mlh1 rad18 strain growth inhibition; at 50.0 µM; active compounds read high
How it was run: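 In this whole-cell yeast screen, a strain with altered DNA damage repair is challenged with compound, and its growth is measured against matched vehicle-treated controls.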

Measured: growth inhibition

CNC(=O)Nc1ccnc(=O)[nH]1
inactive: [1] -10.6% | [2] -1.85% | [3] -6.15% | [4] -28.3% | [5] -9.55% | [6] -8.8%

O=C(O)c1scc2c1CCCC2
inactive: [1] -1.65% | [2] -21.7% | [3] -7.5% | [4] -67% | [5] -22.3% | [6] -39.6%

NC(=O)C1CC(I)C2CC1C(=O)O2 (configuration not stated)
inactive: [1] 1.45% | [2] -4.3% | [3] -4.45% | [4] 4.3% | [5] 0.35% | [6] -6.5%

CCC(C(N)=O)C(N)=O
inactive: [1] -20.1% | [2] -27.9% | [3] -34.5% | [4] 15.8% | [5] -1.3% | [6] -6.1%

O=C1NC2c3ccccc3CCC12 (configuration not stated)
inactive: [1] -1.55% | [2] -5.45% | [3] -1.5% | [4] -71.8% | [5] 8.65% | [6] -4.5%

COc1cccc(N2CCN(CC(O)COc3ccc(N)cc3)CC2)c1 (configuration not stated)
inactive: [1] 36.1% | [2] 25.1% | [3] 31.9% | [4] 30.6% | [5] 25.1% | [6] 44%

C/C(=C/CNc1ncnc2c1ncn2CCC(=O)O)CO
inactive: [1] -22.4% | [2] 12.5% | [3] -31.7% | [4] 1.65% | [5] 1.7% | [6] -0.5%

COc1ccccc1NC(C)=O
inactive: [1] 8.15% | [2] 5.8% | [3] 0.15% | [4] 6% | [5] 11.4% | [6] -30.4%

CCCCCCCNC(C)=O
inactive: [1] 14.1% | [2] 15.5% | [3] 3.6% | [4] 10.1% | [5] -0.7% | [6] -5%

CN(Nc1ccnc(=O)[nH]1)c1ccccc1
inactive: [1] -35.9% | [2] -11.2% | [3] -11% | [4] -23.6% | [5] -2.7% | [6] 8.8%

CCCCCCCCCCCCc1ccc(CS)cc1
inactive: [1] 40.9% | [2] 36.3% | [3] 54% | [4] -1.7% | [5] 51.3% | [6] 32.6%

c1ccc(-c2nnn(-n3nnc(-c4ccccc4)n3)n2)cc1
inactive: [1] -13% | [2] 12.3% | [3] 10.9% | [4] -5.55% | [5] 1.3% | [6] 25.5%

CSC(=N)N1N=C2c3ccccc3CC[C@@H]2[C@@H]1c1ccccc1
inactive: [1] -0.1% | [2] -7.3% | [3] -18.9% | [4] 38% | [5] -10.8% | [6] -18.4%

Clc1ccc(C(CI)c2ccccc2Cl)cc1 (configuration not stated)
inactive: [1] 10.8% | [2] 11.3% | [3] 12.3% | [4] 13.8% | [5] 27.9% | [6] 6.05%

CSc1nc2c(N)ncnc2n1C
inactive: [1] 11.4% | [2] 1.4% | [3] 9.55% | [4] 27.7% | [5] 8.15% | [6] 36.8%

O=C1OCC(O)C(O)C(O)C(O)C1O (configuration not stated)
inactive: [1] 36.1% | [2] 27.3% | [3] 26.2% | [4] 21.1% | [5] 38.4% | [6] 39.7%

O=C1CSC(=S)N1c1cccc(F)c1
inactive: [1] 32.1% | [2] -10.6% | [3] 2.1% | [4] -27.2% | [5] -18.1% | [6] 3.65%

OCC1CC(O)CN2CCc3c([nH]c4ccccc34)C2C1 (configuration not stated)
inactive: [1] 4.6% | [2] 3.25% | [3] 11.3% | [4] -5.2% | [5] 0.1% | [6] 2.8%

OC(CBr)CBr
inactive: [1] 1.8% | [2] -7.45% | [3] 0.4% | [4] -42.8% | [5] -3.05% | [6] 9.9%

CC(=O)OCC1OC(N2C(=O)/C(=C/c3ccc4c(c3)OCO4)SC2=S)C(OC(C)=O)C(OC(C)=O)C1OC(C)=O (configuration not stated)
inactive: [1] 1.5% | [2] -12.2% | [3] -20.9% | [4] 1.15% | [5] 0.15% | [6] 0.2%

CCC(=O)OCC(C)COC(=O)CC
inactive: [1] 9.55% | [2] 11.8% | [3] 4.1% | [4] 1.05% | [5] -8.4% | [6] -5.25%

COC(=O)C#Cc1cccc(OC)c1OC
inactive: [1] 22.1% | [2] 14.9% | [3] 22.9% | [4] -31.2% | [5] 12.3% | [6] 10.2%

Cc1cc(O)c(/C=N/C(=O)NN)c(=O)o1
inactive: [1] -40.6% | [2] -11.1% | [3] -20.1% | [4] -22.4% | [5] -22.5% | [6] -42.5%

CN1CCOC(=O)C(C#N)=C1c1ccccc1
inactive: [1] -26.5% | [2] 6.95% | [3] -9.15% | [4] -17% | [5] -7.25% | [6] -3.15%

COC(=O)[C@@]1(C(C)CC(=O)O)CCCCC1=O (some centres not stated)
inactive: [1] -11.6% | [2] -16.4% | [3] -38.2% | [4] -7.35% | [5] -20.8% | [6] -13.2%

Cc1cc(C(=O)C[n+]2ccccc2)c(CN2C(=O)c3ccccc3C2=O)c(=O)n1C
inactive: [1] 14.8% | [2] -14.3% | [3] -3.9% | [4] -19.1% | [5] 6.3% | [6] 6.55%

O=C(O)C(F)(F)C(F)(F)C(F)(F)C(F)(F)C(=O)O
inactive: [1] -1.85% | [2] -2.95% | [3] -37.8% | [4] -28.3% | [5] -45.8% | [6] -22.8%

C1=Nc2ccccc2Cn2nncc21
inactive: [1] 19.7% | [2] 21% | [3] 43.1% | [4] 18.4% | [5] 17.1% | [6] 41.5%

Cc1nc2ccccc2c(=O)n1NC(=O)c1ccccc1O
inactive: [1] -7.45% | [2] -53.6% | [3] -7.6% | [4] 11.5% | [5] -4.1% | [6] 17.1%

Cc1cc2c(c(C(=O)NCCC(=O)N[C@@H](C)C(=O)OCc3ccccc3)c1)Oc1c(cc(C)cc1C(=O)NCCC(=O)N[C@@H](C)C(=O)OCc1ccccc1)S2
inactive: [1] 24% | [2] 10.8% | [3] 30.1% | [4] 28.8% | [5] -9.8% | [6] 27.1%

CC(C)NCCO
inactive: [1] 23.1% | [2] -3% | [3] -1.85% | [4] 21.2% | [5] 0.3% | [6] 12.3%

Nc1ccn(C2CC3OCC3O2)c(=O)n1 (configuration not stated)
inactive: [1] -13.2% | [2] 24.9% | [3] -1.25% | [4] -5.7% | [5] 0.95% | [6] 0.65%

O=C(N/N=C/c1ccccc1F)c1ccncc1
inactive: [1] 1.1% | [2] 5% | [3] -0.95% | [4] -24.4% | [5] -7.65% | [6] 23.9%

COc1ccc(C(C)c2cc(OC)c(OC)cc2OC)cc1 (configuration not stated)
inactive: [1] 17.6% | [2] 10.8% | [3] 25.6% | [4] -29.2% | [5] 44.2% | [6] 37.8%

Cn1c(Cl)cc2nc3ccccc3n2c1=O
inactive: [1] 10.2% | [2] 19.7% | [3] -1% | [4] -11.3% | [5] 11.2% | [6] 5.4%

O=C1Cc2ccccc2C(O)=C1c1cnccn1
inactive: [1] 6.3% | [2] 11.2% | [3] 19.6% | [4] -1.6% | [5] 0.25% | [6] 5.95%

S=C(Cc1cccc2ccccc12)N1CCN(c2ccc(Cl)cc2)CC1
inactive: [1] -17% | [2] -2.3% | [3] -16% | [4] -7.9% | [5] -9.95% | [6] -0.55%

O=C1CCC(C(Sc2ccccc2)(Sc2ccccc2)Sc2ccccc2)C1 (configuration not stated)
inactive: [1] -5.05% | [2] -21.7% | [3] -22% | [4] -7.2% | [5] -1.55% | [6] -41.4%

CC(C)(C(=O)O)c1ccccc1C(=O)c1ccccc1
inactive: [1] -10.7% | [2] 12.1% | [3] 0.15% | [4] 49.3% | [5] -0.75% | [6] 14.3%

CNC(=O)c1cc2nc3ccccc3c(=O)n2c2ccccc12
inactive: [1] -46.3% | [2] -54% | [3] -25.1% | [4] -20.6% | [5] -7% | [6] -31.1%

CC(=O)OC1CC(OC(C)=O)C(OC(C)=O)CC1OC(C)=O (configuration not stated)
inactive: [1] 7.95% | [2] -5.15% | [3] -9.45% | [4] -18.2% | [5] 1.05% | [6] 12.6%

CN(C)C(=O)c1ccccc1
inactive: [1] 29.6% | [2] 6.25% | [3] -0.35% | [4] 13.9% | [5] -9.25% | [6] 1.55%
